The source of these data is PubChem BioAssay AID2685 (National Center for Advancing Translational Sciences (NCATS), 2010).

In all, about 320,000 compounds went through this assay and about 2,100 (0.66%) were called active. Another 53% or so got no clear call; they are omitted. This is one part of a sample in which actives are shown more often than they occur. Calls come from the whole dose curve; as a rule, active = well fitted inhibition curve with a large enough effect in the signal ratio, with a control signal flat (not every such curve was filed as active); inconclusive = small, poorly fitted or top-dose-only effect, or effect the other way, or a change in a side signal; inactive = flat fitted curve, though single readings scatter; the % refers to the signal ratio.
Potency is the fitted concentration of half-maximal effect.

This test can be described thus: qHTS Assay for Lipid Storage Modulators in Drosophila S3 Cells.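 For cell number change: cells counted by Cell Tracker Red CMTPX staining in the red channel.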 For lipid storage change, negative = inhibition: % is set by controls: 0 for no effect and ±100 for the full control effect. As to conditions: BODIPY lipid droplet fluorescence, 18-24 h, cells fed with added oleic acid; cell number change: measured here: cell count max response; series mostly up to 46.1 µM. In short, it runs like this:
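Drosophila S3 cells loaded with oleic acid (400 uM, as added) and compounds at several concentrations; lipid droplets imaged by 488-nm laser-scanning cytometry, 500–530 nm intensity and object ratio to cell channel. Percent activity normalized to 20 uM Triacsin C.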
A general note: Quantitative high-throughput screening tests each substance at several concentrations.
For `CC(C)Nc1nc2n(c(=O)n1)CCN2C(C)C`, the Potency was 4.11 µM (active) and the cell number change was 0.328%.
The like results for `CCOc1ccc(C(C(=O)NCC2CCCO2)N(Cc2cccs2)C(=O)c2snc(C(N)=O)c2N)cc1` (stereo not drawn) were, in that order, 1.64 µM (active) and 15%.
The like results for `Cc1cc2c(cc1S(=O)(=O)NCc1ccccc1)n(C)c(=O)c(=O)n2C` were, in that order, “inactive” and -17.3%.
Take `COC(=O)Cc1cc(=O)n2[nH]c(C)c(-c3ccccc3)c2n1`: the Potency entry was “inactive” and the cell number change was -1.66%.
The like results for `CCOC(=O)N1CCN(C(=O)COc2ccc(S(=O)(=O)NC(C)C)cc2)CC1` were, in that order, “inactive” and -5.69%.
The like results for `Oc1nc(Nc2ccc(F)cc2)sc1/C=C1\C=Nc2ccccc21` were, in that order, “inactive” and -4.17%.
Take `CCN1CCN(CC(=O)Nc2ccc(OC(F)(F)F)cc2)CC1`: the Potency entry was “inactive” and the cell number change was -11.2%.
The like results for `COc1cccc(/C=N/NC(N)=S)c1OS(=O)(=O)c1ccccc1` were, in that order, “inactive” and -16.4%.
The like results for `Cc1onc(-c2ccccc2Cl)c1C(=O)N1CCC(C)CC1` were, in that order, “inactive” and -10.5%.
The like results for `COc1ccc(OC)c(S(=O)(=O)NNC(=S)Nc2ccc3c(c2)OCO3)c1` were, in that order, “inactive” and 5.94%.
With `CCN1c2ccccc2S(=O)(=O)c2ccccc21`, the Potency was 1.84 µM (active) and the cell number change worked out at -15.5%.
The like results for `CC1(C)Cc2c(sc3ncnc(NN)c23)CO1` were, in that order, “inactive” and 28.8%.
As for `COc1ccc(NC(=O)Cn2cnc3c(nnn3-c3ccc(C)cc3)c2=O)cc1`, the cell number change turned out to be -12.8% and the lipid storage change, negative = inhibition is -12.6% [at 9.22 µM] (inactive).
As for `O=C(Nc1ccccc1)Nc1nnc(Cc2ccc(F)cc2)s1`, the Potency was 0.103 µM (active) and the cell number change is 14%.
The like results for `CCC1CN(C(=O)N2CCC(C(=O)NCCc3ccccc3)CC2)c2ccccc2O1` (stereo not drawn) were, in that order, “inactive” and -2.95%.
The like results for `COc1cc(NC(=O)CC2NCCNC2=O)cc(OC)c1` (stereo not drawn) were, in that order, “inactive” and 2.74%.
For the compound `Cc1cc(C)c(S(=O)(=O)NCCCn2ccnc2)cc1C`, the Potency result is “inactive” and the cell number change is 4.74%.
With `Cc1ccc(-c2cc(C(F)(F)F)n3ncc(C(=O)O)c3n2)cc1`, the Potency entry was “inactive” and the cell number change was determined as -10.1%.
The like results for `O=C1C=C(NCCN2CCOCC2)C(=O)c2cnccc21` were, in that order, 11.6 µM (active) and -9.98%.
The like results for `CCS(=O)(=O)N1CCN(S(=O)(=O)c2ccc3ccccc3c2)CC1` were, in that order, “inactive” and 16.6%.
The like results for `CC1CCN(C(=O)c2ccc3c(c2)NC(=O)/C(=C/c2ccccc2)S3)CC1` were, in that order, “inactive” and 3.29%.
For the compound `Cc1cc(C)c(C#N)c(Nc2ccc(F)cc2)n1`, the Potency result is “inactive” and the cell number change turned out to be -10.5%.
The like results for `O=C(O)CCC(=O)Nc1ccc(N=Nc2ccccc2)cc1` were, in that order, “inactive” and -12.6%.
Consider `Cc1nc(SCC(=O)c2ccc(Cl)cc2)c([N+](=O)[O-])[nH]1`, for which the Potency entry was “inactive” and the cell number change was -28.5%.
Consider `N#CC(C(=O)NC1CCCCC1)=C1CCCCC1`, for which the Potency result is “inactive” and the cell number change was 0.427%.
The like results for `COc1ccccc1CNS(=O)(=O)c1ccc(-n2cccn2)cc1` were, in that order, “inactive” and -13.2%.
For the compound `CC1=C(C)CC(C(=O)NCCc2ccccc2)C(C(=O)O)C1` (stereo not drawn), the Potency was 6.51 µM (active).
Take `O=C(NNC(=O)c1csc(-c2cccnc2)n1)c1ccccc1`: the Potency result was “inactive” and the cell number change was 5.13%.
The like results for `CCOc1ccc(OCC(=O)Nc2ccc(S(=O)(=O)Nc3cc(C)nc(C)n3)cc2)cc1` were, in that order, “inactive” and -4.96%.
The like results for `C=CCN(C(=O)c1csnn1)C(C(=O)NC1CCCC1)c1ccccc1` (stereo not drawn) were, in that order, “inactive” and 15.2%.
The like results for `Cc1cc(=O)oc(C)c1C(=O)N1CCN(c2ccc(F)cc2)CC1` were, in that order, 23.1 µM (active) and -3.9%.
Regarding `CC(=O)Nc1ccc(NC2=CC(=O)c3ccccc3C2=O)cc1`, the Potency result was “inactive” and the cell number change was 4.49%.
The like results for `Cc1c(C(=O)NCc2ccc(F)cc2)oc2ccc(S(=O)(=O)N3CCOCC3)cc12` were, in that order, “inactive” and -3.6%.
Regarding `CC(=O)Cc1nsc(NC(=O)c2ccc(-c3cc(Cl)ccc3Cl)o2)n1`, the Potency entry is “inactive” and the cell number change amounted to 15.1%.
As for `CCCCCCSc1ccc([C@@H]2[C@H]3C(=O)N(CC)C(=O)[C@H]3[C@]3(C(=O)OC)CCCN23)cc1`, the Potency was 0.517 µM (active).
Regarding `COc1ccc(OCCCn2ccnc2)cc1`, the Potency result was “inactive” and the cell number change was -3.82%.
The like results for `CCC1=NN2C(=N)/C(=C/c3ccc(OS(=O)(=O)c4ccc(C)cc4)c(OC)c3)C(=O)N=C2S1` were, in that order, “inactive” and 5%.
For the compound `COc1ccccc1NS(=O)(=O)c1ccc2oc(=S)[nH]c2c1`, the Potency entry is “inactive” and the cell number change is 9.13%.
Consider `COc1ccc(-n2nnc3c(=O)n(CC(=O)N4CCCCC4)cnc32)cc1`, for which the Potency entry is “inactive”.
With `Cc1ccnc(NC(=O)CCC(=O)N(CC(=O)NC(C)(C)C)Cc2ccc3c(c2)OCO3)c1`, the Potency is 23.1 µM (active) and the cell number change was -17.5%.
The like results for `CCOC(=O)c1ccc(NC(=O)Cn2nnc(-c3ccc(F)cc3)n2)cc1` were, in that order, “inactive” and -3.44%.
With `Cc1cccc(NC(=O)c2ccc(NCCc3ccccc3)c([N+](=O)[O-])c2)c1`, the Potency is 16.4 µM (active) and the cell number change was 11.4%.
The like results for `COc1ccc(-n2nc(C(=O)NCC(=O)N3CCN(Cc4ccccc4)CC3)c3ccccc3c2=O)c(OC)c1` were, in that order, “inactive” and 10.3%.
On to `Cc1cccc(N2CCN(C(=O)COc3ccc4c(c3)CCC4)CC2)c1C`, for which the Potency entry is “inactive” and the cell number change was 1.12%.
The like results for `COc1ccc(NC(=O)COC(=O)C2CC(=O)N(Cc3ccc(C)cc3)C2)cc1` (stereo not drawn) were, in that order, 2.06 µM (active) and -4.17%.
The like results for `COC(=O)[C@@H](NC(=O)Nc1ccc(OC)cc1)C(C)C` were, in that order, “inactive” and -11.6%.
The like results for `CCOC(=O)Cc1cc(=O)n2[nH]c(C)c(-c3ccc(Cl)cc3)c2n1` were, in that order, “inactive” and -27.5%.
Take `Cc1noc(C)c1S(=O)(=O)N1CCC(C(N)=O)CC1`: the Potency result was “inactive” and the cell number change is -15.5%.
For `COc1ccc(/C=C2/SC(=O)N(CC(O)Cn3c4ccccc4c4ccccc43)C2=O)cc1` (stereo not drawn), the Potency result was “inactive” and the cell number change was -7.54%.
The like results for `Cc1cnc(C(=O)OCC(=O)c2ccc(F)c(F)c2)cn1` were, in that order, “inactive” and 6.94%.
The like results for `O=c1c2cnn(-c3ccccc3)c2ncn1Cc1ccco1` were, in that order, 32.6 µM (active) and 1.65%.
The like results for `CCCCSc1nnc([C@@H]2CCCN2C(=O)OC(C)(C)C)o1` were, in that order, “inactive” and -21.2%.
As to `CCOC(=O)N1CCC(NC(=O)c2ccc(CS(=O)(=O)c3ccccc3C)o2)CC1`, the Potency result was “inactive” and the cell number change stood at -13.7%.
The like results for `COc1ccccc1N1CCN(C(=O)c2ccc(S(=O)(=O)N3CCCCCC3)cc2)CC1` were, in that order, “inactive” and -9.51%.
Regarding `Cc1cc(NS(=O)(=O)c2ccc3c(c2)OCCO3)no1`, the Potency result is “inactive” and the cell number change is 5.55%.
For `CCOc1ccccc1NC(=O)C1CCCN(S(=O)(=O)c2ccc(-n3cnnn3)cc2)C1` (stereo not drawn), the Potency entry was “inactive” and the cell number change is 20.5%.
The like results for `COc1cc(NC(=O)c2ccc([N+](=O)[O-])o2)ccc1NC(=O)c1ccco1` were, in that order, 8.2 µM (active) and -26.2%.
The like results for `Nc1c(/C=C2/C=CC(=O)C(O)=C2)c(=O)nc2sc(CC(=O)N3CCCCC3)nn12` were, in that order, “inactive” and -19.8%.
In the case of `CC(C)CCNC(=O)CN(CC1CCCO1)C(=O)CCC(=O)Nc1nccs1` (stereo not drawn), the Potency entry is “inactive” and the cell number change turned out to be 9.95%.
As for `O=C(Nc1nc2c(F)cc(F)cc2s1)C1CCN(C(=O)c2ccc(F)cc2)CC1`, the Potency entry is “inactive” and the cell number change amounted to 13.4%.
Turning to `COCCc1nn2c(=O)cc(COC(=O)c3cc(OC)c(OC)c(OC)c3)nc2s1`, the Potency result was “inactive”.
